# Laboratory results published in PubChem BioAssay AID1159580 (chemical genetic matrix, 2015).
# Among all 5,500 compounds or so, about 2,000 (36%) were called active. Another 18% or so got no clear call; they are omitted. Some of the results follow. A number with no mark means an inactive call. No stated cut-off is given here; in the data, active means normalized growth mostly below about 0.91 (no sharp cut-off); inconclusive means no clear call, values can overlap the other calls; inactive means mostly above about 0.92.
# Assay: chemical genetic growth profiling, strain panel (AID 1159580);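 further: tested at 20 µM; growth read once vehicle control cultures reached saturation at 30 °C; 1 = growth at the plate median or of vehicle wells; lower values mean less growth of the strain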
# Conditions: S. cerevisiae deletion strains, growth OD
compound,measurement,setting,value
O=C(NNc1ccccc1)c1cc(-c2ccc(Cl)cc2)oc1C(F)(F)F,normalized growth,"locus YAR019C, strain CDC15, active compounds read low",0.947
same,normalized growth,"locus YBL105C, strain PKC1, active compounds read low",0.952
same,normalized growth,"locus YBR135W, strain CKS1, active compounds read low",0.934
same,normalized growth,"locus YBR136W, strain MEC1, active compounds read low",0.952
same,normalized growth,"locus YBR160W, strain CDC28, active compounds read low",0.942
same,normalized growth,"locus YDL017W, strain CDC7, active compounds read low",0.949
same,normalized growth,"locus YDL028C, strain MPS1, active compounds read low",0.957
same,normalized growth,"locus YDL101C, strain DUN1, active compounds read low",0.973
same,normalized growth,"locus YDL108W, strain KIN28, active compounds read low",0.95
same,normalized growth,"locus YDL132W, strain cdc53, active compounds read low",0.953
same,normalized growth,"locus YDL214C, strain PRR2, active compounds read low",0.714
same,normalized growth,"locus YDR052C, strain DBF4, active compounds read low",0.956
same,normalized growth,"locus YDR054C, strain cdc34, active compounds read low",0.94
same,normalized growth,"locus YDR226W, strain ADK1, active compounds read low",0.951
same,normalized growth,"locus YDR477W, strain SNF1, active compounds read low",0.615 (active)
same,normalized growth,"locus YER123W, strain YCK3, active compounds read low",0.522 (active)
same,normalized growth,"locus YER133W, strain GLC7, active compounds read low",0.629 (active)
same,normalized growth,"locus YFL009W, strain cdc4, active compounds read low",0.958
same,normalized growth,"locus YFL029C, strain CAK1, active compounds read low",0.943
same,normalized growth,"locus YFR003C, strain YPI1, active compounds read low",0.958
same,normalized growth,"locus YFR019W, strain FAB1, active compounds read low",0.779
same,normalized growth,"locus YFR028C, strain CDC14, active compounds read low",0.942
same,normalized growth,"locus YGR040W, strain KSS1, active compounds read low",0.622 (active)
same,normalized growth,"locus YGR052W, strain FMP48, active compounds read low",0.38 (active)
same,normalized growth,"locus YGR092W, strain DBF2, active compounds read low",0.434 (active)
same,normalized growth,"locus YHR030C, strain SLT2, active compounds read low",0.289 (active)
same,normalized growth,"locus YHR079C, strain IRE1, active compounds read low",0.541
same,normalized growth,"locus YHR082C, strain KSP1, active compounds read low",0.5 (active)
same,normalized growth,"locus YHR205W, strain SCH9, active compounds read low",0.624
same,normalized growth,"locus YIL147C, strain SLN1, active compounds read low",0.96
same,normalized growth,"locus YJL095W, strain BCK1, active compounds read low",0.293 (active)
same,normalized growth,"locus YJL128C, strain PBS2, active compounds read low",0.975
same,normalized growth,"locus YJL157C, strain FAR1, active compounds read low",0.75
same,normalized growth,"locus YJR016C, strain ILV3, active compounds read low",0.95
same,normalized growth,"locus YJR066W, strain TOR1 (second series), active compounds read low",0.66
same,normalized growth,"locus YJR066W, strain TOR1, active compounds read low",0.456 (active)
same,normalized growth,"locus YKL048C, strain ELM1, active compounds read low",0.762 (active)
same,normalized growth,"locus YKL067W, strain YNK1, active compounds read low",0.686 (active)
same,normalized growth,"locus YKL101W, strain HSL1, active compounds read low",0.521 (active)
same,normalized growth,"locus YKL193C, strain SDS22, active compounds read low",0.954
same,normalized growth,"locus YKL203C, strain TOR2, active compounds read low",0.636 (active)
same,normalized growth,"locus YLR113W, strain HOG1, active compounds read low",0.234 (active)
same,normalized growth,"locus YLR133W, strain CKI1, active compounds read low",0.678 (active)
same,normalized growth,"locus YLR403W, strain SFP1, active compounds read low",0.653 (active)
same,normalized growth,"locus YML070W, strain DAK1, active compounds read low",0.465 (active)
same,normalized growth,"locus YMR001C, strain CDC5, active compounds read low",0.942
same,normalized growth,"locus YMR205C, strain PFK2 (second series), active compounds read low",0.667 (active)
same,normalized growth,"locus YMR277W, strain FCP1, active compounds read low",0.953
same,normalized growth,"locus YNL006W, strain LST8, active compounds read low",0.96
same,normalized growth,"locus YNL020C, strain ARK1, active compounds read low",0.683 (active)
same,normalized growth,"locus YNL161W, strain CBK1, active compounds read low",0.944
same,normalized growth,"locus YNL183C, strain NPR1, active compounds read low",0.697
same,normalized growth,"locus YNL207W, strain RIO2, active compounds read low",0.959
same,normalized growth,"locus YNL222W, strain SSU72, active compounds read low",0.931
same,normalized growth,"locus YNL307C, strain MCK1 (second series), active compounds read low",0.549 (active)
same,normalized growth,"locus YOL078W, strain AVO1, active compounds read low",0.952
same,normalized growth,"locus YOL136C, strain PFK27, active compounds read low",0.727
same,normalized growth,"locus YOR061W, strain CKA2, active compounds read low",0.795
same,normalized growth,"locus YOR119C, strain RIO1, active compounds read low",0.684 (active)
same,normalized growth,"locus YOR231W, strain MKK1, active compounds read low",0.46 (active)
same,normalized growth,"locus YOR329C, strain SCD5, active compounds read low",0.957
same,normalized growth,"locus YPL031C, strain PHO85, active compounds read low",0.443 (active)
same,normalized growth,"locus YPL153C, strain RAD53, active compounds read low",0.339 (active)
same,normalized growth,"locus YPL204W, strain HRR25, active compounds read low",0.58 (active)
same,normalized growth,"locus YPL209C, strain IPL1, active compounds read low",0.926
same,normalized growth,"locus YPL256C, strain CLN2, active compounds read low",0.492 (active)
same,normalized growth,"locus YPR025C, strain CCL1, active compounds read low",0.951
same,normalized growth,"locus YPR106W, strain ISR1, active compounds read low",0.933
same,normalized growth,"locus YPR111W, strain DBF20, active compounds read low",0.931
same,normalized growth,"strain NNK1, active compounds read low",0.939
same,normalized growth,"strain TSCII, active compounds read low",0.95
